Source: PubChem BioAssay (EPA / NIEHS)
Inconclusive results are not listed. Active and inactive are the calls of the source. Rule for the calls, unless noted: active = hit-call score of the fitted dose curve at least 0.9, where 1 is the maximum; inconclusive = response in the unintended direction; inactive = score below 0.9.

What was measured:
[1] = molecular target: Glucocorticoid receptor (Homo sapiens) (UniProt P04150); test: ATG_GR_TRANS: Attagene TRANS-FACTORIAL HepG2 Assay for human Glucocorticoid Receptor (GR) (AID 2282978); details: HepG2 Attagene TRANS GR reporter, mRNA transcription;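 note: activators score as hits since higher reporter transcript over DMSO is fitted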
Sequence of Glucocorticoid receptor (Homo sapiens) (P04150 whole entry, looked up, the tested form may be a part): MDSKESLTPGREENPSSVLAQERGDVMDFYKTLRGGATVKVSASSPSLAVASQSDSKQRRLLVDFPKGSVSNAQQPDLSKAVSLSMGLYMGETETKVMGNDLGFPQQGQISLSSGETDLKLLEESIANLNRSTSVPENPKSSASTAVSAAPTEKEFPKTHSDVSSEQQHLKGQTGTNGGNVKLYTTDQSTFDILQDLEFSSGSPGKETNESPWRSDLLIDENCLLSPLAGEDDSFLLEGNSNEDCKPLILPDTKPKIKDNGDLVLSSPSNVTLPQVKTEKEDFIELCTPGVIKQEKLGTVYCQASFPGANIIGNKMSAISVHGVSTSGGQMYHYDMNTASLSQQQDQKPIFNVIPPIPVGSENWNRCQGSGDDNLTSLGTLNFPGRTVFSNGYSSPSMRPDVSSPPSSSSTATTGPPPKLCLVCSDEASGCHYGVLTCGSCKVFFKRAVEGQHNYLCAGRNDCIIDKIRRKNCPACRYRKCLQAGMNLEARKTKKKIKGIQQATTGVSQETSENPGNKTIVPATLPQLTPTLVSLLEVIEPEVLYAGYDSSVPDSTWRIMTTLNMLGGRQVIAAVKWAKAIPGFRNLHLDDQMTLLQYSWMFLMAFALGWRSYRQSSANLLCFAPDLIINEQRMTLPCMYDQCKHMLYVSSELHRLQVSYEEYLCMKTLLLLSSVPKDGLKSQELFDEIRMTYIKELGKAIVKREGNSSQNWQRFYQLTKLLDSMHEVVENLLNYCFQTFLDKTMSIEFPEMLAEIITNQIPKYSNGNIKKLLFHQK
Method in brief: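 Transient MRTU transfection of HepG2 (GAL4-UAS reporters, exogenous NR-GAL4 chimeras), 24 h dosing. Readout: reporter transcript via RT-PCR + capillary electrophoresis fluorescence. Positive direction vs DMSO baseline.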

[2] = molecular target: Oxysterols receptor LXR-alpha (Homo sapiens) (UniProt Q13133); test: ATG_LXRa_TRANS: Attagene TRANS-FACTORIAL HepG2 Assay for human Liver X Receptor alpha (LXRa) (AID 2282980); details: HepG2 Attagene TRANS reporter, LXRa transactivation
Sequence of Oxysterols receptor LXR-alpha (Homo sapiens) (Q13133 whole entry, looked up, the tested form may be a part): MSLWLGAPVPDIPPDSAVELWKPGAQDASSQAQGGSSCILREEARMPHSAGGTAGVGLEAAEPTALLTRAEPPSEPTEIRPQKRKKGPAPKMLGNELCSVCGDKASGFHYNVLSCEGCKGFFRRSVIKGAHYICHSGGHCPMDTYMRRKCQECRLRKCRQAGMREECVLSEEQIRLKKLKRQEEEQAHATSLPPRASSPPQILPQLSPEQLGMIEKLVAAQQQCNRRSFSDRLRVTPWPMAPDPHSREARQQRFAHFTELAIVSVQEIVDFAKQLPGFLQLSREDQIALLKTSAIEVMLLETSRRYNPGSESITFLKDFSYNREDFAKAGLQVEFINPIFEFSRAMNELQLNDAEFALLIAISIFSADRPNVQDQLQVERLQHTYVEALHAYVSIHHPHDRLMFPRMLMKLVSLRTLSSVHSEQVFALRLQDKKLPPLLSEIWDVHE
Method in brief: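 In this multiplexed TRANS system, compounds act on HepG2 cells carrying GAL4-UAS reporter units and a receptor-GAL4 fusion for 24 h. Induced reporter RNA is amplified, fluorescently labelled and sized by capillary electrophoresis, with DMSO as baseline.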

[3] = molecular target: Nuclear receptor subfamily 4 group A member 2 (Homo sapiens) (UniProt P43354); test: ATG_NURR1_TRANS: Attagene TRANS-FACTORIAL HepG2 Assay for human Nuclear Receptor Related Protein 1 (NURR1) (AID 2282985); details: HepG2 Attagene TRANS reporter, mRNA readout
Sequence of Nuclear receptor subfamily 4 group A member 2 (Homo sapiens) (P43354 whole entry, looked up): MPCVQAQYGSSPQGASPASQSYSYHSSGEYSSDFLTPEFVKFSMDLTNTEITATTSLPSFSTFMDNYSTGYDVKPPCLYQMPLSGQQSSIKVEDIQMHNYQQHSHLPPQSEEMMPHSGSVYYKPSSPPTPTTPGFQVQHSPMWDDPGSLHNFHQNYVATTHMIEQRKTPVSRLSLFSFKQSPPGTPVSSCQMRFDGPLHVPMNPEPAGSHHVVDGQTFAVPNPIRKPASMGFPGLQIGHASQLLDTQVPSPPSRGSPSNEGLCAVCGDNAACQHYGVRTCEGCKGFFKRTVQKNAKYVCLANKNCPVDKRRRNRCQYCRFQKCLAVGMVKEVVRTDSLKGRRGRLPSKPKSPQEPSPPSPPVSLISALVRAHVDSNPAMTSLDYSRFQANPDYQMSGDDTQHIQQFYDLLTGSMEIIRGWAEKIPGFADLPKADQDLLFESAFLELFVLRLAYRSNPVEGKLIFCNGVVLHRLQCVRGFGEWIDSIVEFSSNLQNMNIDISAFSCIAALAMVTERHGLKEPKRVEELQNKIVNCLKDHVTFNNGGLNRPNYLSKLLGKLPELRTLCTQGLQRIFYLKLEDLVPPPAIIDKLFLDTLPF
Method in brief: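 Cells: HepG2, transiently transfected. Exposure: 24 h. Detection: fluorescence of labelled RT-PCR products separated by capillary electrophoresis; upward fit versus DMSO.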

[4] = molecular target: human Vitamin D Receptor (VDR), VDR (gene 7421) (UniProt P11473); test: ATG_VDR_TRANS: Attagene TRANS-FACTORIAL HepG2 Assay for human Vitamin D Receptor (VDR) (AID 2283022)
Method in brief: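 Multiplexed TRANS reporter in HepG2; 24 h treatment; reporter mRNA by RT-PCR plus capillary electrophoresis; upregulation scored relative to DMSO.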

[5] = ATG_XTT_Cytotoxicity: Cytotoxicity Assessment in the Attagene TRANS-FACTORIAL HepG2 Assay (AID 2283584)
Method in brief: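 24 h chemical exposure of reporter-transfected HepG2; XTT signal loss vs DMSO indicates cytotoxicity.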

[6] = TOX21_p53_BLA_p3_viability: Viability Assessment in the Tox21 HCT-116 p53 Agonism Beta-lactamase Assay, Phase 3 (AID 2283593);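 note: cells exposed to compound for 16 h before reading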
Method in brief: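 Cellular ATP was quantified by CellTiter-Glo luminescence, read after 30 min at room temperature. Beforehand, HCT116 cells (4000/well) received compound 5 h post-seeding, 217-fold diluted from DMSO, then incubated 16 h at 37C.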

[7] = TOX21_p53_BLA_p4_viability: Viability Assessment in the Tox21 HCT-116 p53 Agonism Beta-lactamase Assay, Phase 4 (AID 2283597);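 note: hits lower the luminescence signal meaning cytotoxicity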
Method in brief: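 Luminescent ATP readout (CellTiter-Glo, 30 min, room temperature) in the same wells as the p53 bla ratio. HCT116 cells were treated for 16 h at 37C with DMSO-dissolved compounds.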

[8] = ACEA_ER_AUC_viability: ACEA Biosciences xCELLigence Real-Time Cell Analysis on Estrogen Receptor Agonism for Viability (AID 2283782);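 note: continuous compound exposure with impedance area under curve over 80 h; hit means loss of impedance signal meaning reduced cell growth or viability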
Method in brief: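 T-47D; phenol red-free RPMI1640 + 10% CS-FBS; 8 conc., 1:4 serial, max 100 uM final, ≤0.5% DMSO; n = 2; continuous exposure; impedance monitored to 80 h post-dose; AUC vs DMSO.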

[9] = molecular target: Bile acid receptor (Homo sapiens) (UniProt Q96RI1); test: ATG_IR1_CIS: Attagene CIS-FACTORIAL HepG2 Assay for human Nuclear Receptor Subfamily 1 Group H Member 4 (NR1H4), IR1 submotif (AID 2282946; active = hit-call score of the fitted dose curve at least 0.9, where 1 is the maximum; inactive = score below 0.9); details: IR1 reporter transcription, actives raise or lower the signal
Sequence of Bile acid receptor (Homo sapiens) (Q96RI1 whole entry, looked up, the tested form may be a part): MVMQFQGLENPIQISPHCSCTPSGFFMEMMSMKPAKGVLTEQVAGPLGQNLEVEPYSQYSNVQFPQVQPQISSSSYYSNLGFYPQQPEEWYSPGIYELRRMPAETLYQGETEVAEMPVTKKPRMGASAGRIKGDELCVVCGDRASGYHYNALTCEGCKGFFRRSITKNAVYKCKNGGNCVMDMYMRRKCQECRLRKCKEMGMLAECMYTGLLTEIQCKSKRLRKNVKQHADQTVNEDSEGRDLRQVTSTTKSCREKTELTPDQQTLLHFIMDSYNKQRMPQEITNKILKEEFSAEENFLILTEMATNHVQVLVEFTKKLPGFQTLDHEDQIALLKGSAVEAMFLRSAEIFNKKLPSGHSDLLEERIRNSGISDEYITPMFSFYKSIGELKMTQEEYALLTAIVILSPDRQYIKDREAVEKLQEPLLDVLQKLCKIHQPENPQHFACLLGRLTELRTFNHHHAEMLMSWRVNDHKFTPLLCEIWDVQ
Method in brief: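 Cells (human HepG2) carry transiently transfected cis-promoter reporter transcription units. Compounds are incubated 24 h, total RNA is reverse-transcribed and amplified, and labelled fragments are resolved by capillary electrophoresis. Curves use DMSO as baseline.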

[10] = molecular target: Oxysterols receptor LXR-beta (Homo sapiens) (UniProt P55055); test: ATG_LXRb_TRANS: Attagene TRANS-FACTORIAL HepG2 Assay for human Liver X Receptor beta (LXRb) (AID 2282981); details: HepG2 Attagene TRANS GAL4-LXRb reporter, mRNA
Sequence of Oxysterols receptor LXR-beta (Homo sapiens) (P55055 whole entry, looked up, the tested form may be a part): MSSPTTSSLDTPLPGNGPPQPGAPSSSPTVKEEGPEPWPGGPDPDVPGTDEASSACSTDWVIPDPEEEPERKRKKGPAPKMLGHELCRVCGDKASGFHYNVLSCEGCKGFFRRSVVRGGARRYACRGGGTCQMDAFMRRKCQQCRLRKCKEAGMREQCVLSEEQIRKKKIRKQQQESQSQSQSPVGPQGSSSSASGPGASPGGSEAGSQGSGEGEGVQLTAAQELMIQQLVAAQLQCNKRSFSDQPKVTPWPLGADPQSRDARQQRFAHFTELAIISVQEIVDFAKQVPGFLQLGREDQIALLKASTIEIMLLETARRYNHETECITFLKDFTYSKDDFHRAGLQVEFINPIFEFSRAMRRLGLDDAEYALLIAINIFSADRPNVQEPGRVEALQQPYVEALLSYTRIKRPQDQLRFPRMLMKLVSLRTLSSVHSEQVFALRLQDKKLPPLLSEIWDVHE
Method in brief: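 Cells: HepG2, transiently transfected with GAL4-UAS reporter units plus LXRb-Gal4 fusion. Treatment: 24 h. Detection: reporter mRNA by RT-PCR, 6-FAM labelling, HpaI digestion, capillary electrophoresis.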

[11] = molecular target: human RAR-related Orphan Receptor beta (RORb), RORB (gene 6096) (UniProt Q92753); test: ATG_RORb_TRANS: Attagene TRANS-FACTORIAL HepG2 Assay for human RAR-related Orphan Receptor beta (RORb) (AID 2283010)
Sequence of human RAR-related Orphan Receptor beta (RORb), RORB (gene 6096) (Q92753 whole entry, looked up, the tested form may be a part): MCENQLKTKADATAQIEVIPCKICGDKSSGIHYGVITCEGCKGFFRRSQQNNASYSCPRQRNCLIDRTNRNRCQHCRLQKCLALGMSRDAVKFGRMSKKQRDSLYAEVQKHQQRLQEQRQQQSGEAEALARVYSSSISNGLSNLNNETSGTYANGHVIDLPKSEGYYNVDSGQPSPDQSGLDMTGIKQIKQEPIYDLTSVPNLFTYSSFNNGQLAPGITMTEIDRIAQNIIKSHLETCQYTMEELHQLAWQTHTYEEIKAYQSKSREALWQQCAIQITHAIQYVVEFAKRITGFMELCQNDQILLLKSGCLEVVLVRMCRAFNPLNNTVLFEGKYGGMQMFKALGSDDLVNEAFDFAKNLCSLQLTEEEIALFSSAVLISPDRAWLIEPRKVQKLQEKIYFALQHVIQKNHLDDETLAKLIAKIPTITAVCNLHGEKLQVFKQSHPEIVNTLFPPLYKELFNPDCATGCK
Method in brief: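 HepG2 cells were transiently transfected with multiplexed GAL4-UAS reporter units expressing chimeric nuclear receptor–GAL4 proteins, then dosed for 24 h. Reporter mRNA was quantified by RT-PCR with fluorescent labelling and capillary electrophoresis; gain of signal was fitted relative to DMSO.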

[12] = molecular target: human RAR-related Orphan Receptor gamma (RORg), RORC (gene 6097) (UniProt P51449); test: ATG_RORg_TRANS: Attagene TRANS-FACTORIAL HepG2 Assay for human RAR-related Orphan Receptor gamma (RORg) (AID 2283011)
Sequence of human RAR-related Orphan Receptor gamma (RORg), RORC (gene 6097) (P51449 whole entry, looked up, the tested form may be a part): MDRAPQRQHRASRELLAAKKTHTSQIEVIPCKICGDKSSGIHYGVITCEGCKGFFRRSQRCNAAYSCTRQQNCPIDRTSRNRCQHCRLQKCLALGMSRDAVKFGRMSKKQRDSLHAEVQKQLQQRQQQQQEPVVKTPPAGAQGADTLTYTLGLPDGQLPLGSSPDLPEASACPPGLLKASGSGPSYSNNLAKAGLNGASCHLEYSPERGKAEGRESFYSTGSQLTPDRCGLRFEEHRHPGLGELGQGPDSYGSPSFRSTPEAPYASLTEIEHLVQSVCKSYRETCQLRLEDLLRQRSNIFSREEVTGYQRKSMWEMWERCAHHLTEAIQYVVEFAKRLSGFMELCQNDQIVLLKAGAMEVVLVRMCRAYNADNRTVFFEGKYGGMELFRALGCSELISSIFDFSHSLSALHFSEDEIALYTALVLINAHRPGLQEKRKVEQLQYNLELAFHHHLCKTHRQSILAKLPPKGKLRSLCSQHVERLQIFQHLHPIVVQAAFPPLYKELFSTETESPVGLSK
Method in brief: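 Chimeric RORg-Gal4 transactivation in transfected HepG2; 24 h exposure; RT-PCR/capillary electrophoresis readout of reporter mRNA, DMSO baseline.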

[13] = molecular target: Retinoic acid receptor RXR-alpha (Homo sapiens) (UniProt P19793); test: ATG_RXRa_TRANS: Attagene TRANS-FACTORIAL HepG2 Assay for human Retinoid X Receptor alpha (RXRa) (AID 2283012)
Sequence of Retinoic acid receptor RXR-alpha (Homo sapiens) (P19793 whole entry, looked up, the tested form may be a part): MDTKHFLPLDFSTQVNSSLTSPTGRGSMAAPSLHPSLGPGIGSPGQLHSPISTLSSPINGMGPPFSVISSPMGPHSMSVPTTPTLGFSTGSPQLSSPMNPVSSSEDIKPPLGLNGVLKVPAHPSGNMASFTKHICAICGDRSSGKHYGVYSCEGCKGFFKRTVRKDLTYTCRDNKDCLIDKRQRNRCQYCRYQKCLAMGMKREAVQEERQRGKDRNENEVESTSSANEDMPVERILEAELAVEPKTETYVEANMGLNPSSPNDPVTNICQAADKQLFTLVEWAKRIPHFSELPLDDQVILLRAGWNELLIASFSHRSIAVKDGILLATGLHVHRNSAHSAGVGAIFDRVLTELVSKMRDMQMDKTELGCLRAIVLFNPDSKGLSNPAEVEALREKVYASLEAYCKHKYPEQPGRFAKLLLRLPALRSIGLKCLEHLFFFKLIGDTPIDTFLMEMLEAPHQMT
Method in brief: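 HepG2 cells transiently transfected with multiplexed GAL4-UAS reporter units and chimeric NR-GAL4 fusions, dosed 24 h. Reporter mRNA measured by RT-PCR, FAM labelling, HpaI digestion and capillary electrophoresis; gain-of-signal fitted relative to DMSO baseline.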

[14] = CCTE_Harrill_HTTr_Viability_MCF7: CCTE's 6-hour Cell Viability Assessment for the High-Throughput Transcriptomics (HTTr) Platform, in MCF-7 cells cultured in DMEM + 10% fetal bovine serum, Harrill Lab (AID 2284010; active = hit-call score of the fitted dose curve at least 0.9, where 1 is the maximum; inactive = score below 0.9)
Method in brief: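 Membrane integrity was scored by high-content imaging of propidium iodide dye exclusion after a 6 h exposure across an eight-point dilution series. Data were fitted bidirectionally relative to DMSO as negative control and baseline.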

[15] = CCTE_Harrill_HTTr_Apoptosis_MCF7: CCTE's 6-hour Apoptosis Assessment for the High-Throughput Transcriptomics (HTTr) Platform, in MCF-7 cells cultured in DMEM + 10% fetal bovine serum, Harrill Lab (AID 2284011; active = hit-call score of the fitted dose curve at least 0.9, where 1 is the maximum; inactive = score below 0.9)
Method in brief: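 Apoptosis in MCF-7 cells grown in DMEM with 10% fetal bovine serum was scored after a six hour exposure by high content imaging of caspase-3/7 activation (CellEvent Caspase 3/7 Green), with DMSO serving as negative control and baseline.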

[16] = ATG_PPRE_CIS: Attagene CIS-FACTORIAL HepG2 Assay for human Peroxisome Proliferator-activated Response Element (PPRE) (AID 2282958; active = hit-call score of the fitted dose curve at least 0.9, where 1 is the maximum; inactive = score below 0.9); details: HepG2 PPRE cis-element reporter, Attagene transcription factor profiling; actives raise or lower the signal
Method in brief: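 Read-out: fluorescent reporter mRNA fragments resolved by capillary electrophoresis after RT-PCR. HepG2 cells carried transiently transfected PPRE-driven cis reporter constructs and were dosed for 24 h; gain or loss of signal fitted relative to DMSO.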

[17] = molecular target: Nuclear receptor subfamily 1 group I member 3 (Homo sapiens) (UniProt Q14994); test: ATG_CAR_TRANS: Attagene TRANS-FACTORIAL HepG2 Assay for human Constitutive Androstane Receptor (CAR) (AID 2282969); details: HepG2 Attagene TRANS-FACTORIAL CAR reporter;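 note: activators raise reporter mRNA above DMSO so AC50 marks induction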
Method in brief: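 Readout is reporter mRNA induction, quantified by fluorescent primer extension and capillary electrophoresis after RT-PCR. Cells were HepG2 transiently carrying chimeric NR-Gal4 constructs with GAL4-UAS reporters, treated for 24 h; activity scored upward from DMSO.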

[18] = molecular target: Peroxisome proliferator-activated receptor gamma (Homo sapiens) (UniProt P37231); test: ATG_PPARg_TRANS: Attagene TRANS-FACTORIAL HepG2 Assay for human Peroxisome Proliferator-activated Receptor-gamma (PPARg) (AID 2283007)
Method in brief: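 Read-out: reporter mRNA induction, detected by fluorescence after RT-PCR and capillary electrophoresis. Transiently transfected human HepG2 liver cells carrying a chimeric NR-Gal4 construct were dosed for 24 h; activity was fitted upward relative to DMSO.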

[19] = molecular target: human Thyroid Receptor alpha (THRa1), THRA (gene 7067) (UniProt P10827); test: ATG_THRa1_TRANS: Attagene TRANS-FACTORIAL HepG2 Assay for human Thyroid Receptor alpha (THRa1) (AID 2283014)
Method in brief: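 Measured here is mRNA from a GAL4-UAS reporter in transfected HepG2 cells carrying a Gal4-fused receptor, 24 h post-dose. DMSO served as negative control and baseline.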

[20] = molecular target: human Peroxisome Proliferator-activated Receptor alpha (PPARa), PPARA (gene 5465) (UniProt Q07869); test: ATG_PPARa_TRANS: Attagene TRANS-FACTORIAL HepG2 Assay for human Peroxisome Proliferator-activated Receptor alpha (PPARa) (AID 2283001)
Sequence of human Peroxisome Proliferator-activated Receptor alpha (PPARa), PPARA (gene 5465) (Q07869 whole entry, looked up, the tested form may be a part): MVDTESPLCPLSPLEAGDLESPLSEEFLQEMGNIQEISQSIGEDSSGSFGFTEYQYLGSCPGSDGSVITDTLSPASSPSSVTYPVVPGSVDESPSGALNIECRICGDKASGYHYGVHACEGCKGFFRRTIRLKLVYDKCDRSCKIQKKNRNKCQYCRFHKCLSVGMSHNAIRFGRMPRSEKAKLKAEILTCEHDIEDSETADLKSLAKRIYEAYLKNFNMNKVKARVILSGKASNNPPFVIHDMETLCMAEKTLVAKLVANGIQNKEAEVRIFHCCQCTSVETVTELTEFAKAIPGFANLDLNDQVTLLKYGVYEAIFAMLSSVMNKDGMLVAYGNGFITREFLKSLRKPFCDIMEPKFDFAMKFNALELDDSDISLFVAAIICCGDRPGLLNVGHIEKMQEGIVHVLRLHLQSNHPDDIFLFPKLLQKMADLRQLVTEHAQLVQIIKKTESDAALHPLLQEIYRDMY
Method in brief: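 Reporter transcripts from GAL4-UAS units in transfected HepG2 were quantified 24 h after dosing. Detection used reverse transcription, PCR, fluorescent primer extension and capillary electrophoresis, with DMSO as baseline.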

CCCCCCC1CCCC(=O)O1 (stereo not given)
outcome [1]: inactive
outcome [2]: inactive
outcome [3]: inactive
outcome [4]: inactive
outcome [5]: inactive
outcome [6]: inactive
outcome [7]: inactive
outcome [8]: inactive

CC/C=C\CCO
outcome [9]: inactive
outcome [1]: inactive
outcome [10]: inactive
outcome [11]: inactive
outcome [12]: inactive
outcome [13]: inactive
outcome [5]: inactive
outcome [14]: inactive
outcome [15]: inactive

CCC(C)(CCC(C)C)C(=O)O (stereo not given)
outcome [11]: inactive
outcome [12]: inactive
outcome [4]: inactive
outcome [5]: inactive
outcome [8]: inactive

OCCN(CCO)c1cccc(Cl)c1
outcome [16]: inactive
outcome [17]: inactive
outcome [18]: inactive
outcome [4]: inactive
outcome [5]: inactive

Cc1cccnc1
outcome [17]: inactive
outcome [2]: inactive
outcome [10]: inactive
outcome [18]: inactive
outcome [11]: inactive
outcome [13]: inactive
outcome [19]: inactive
outcome [14]: inactive
outcome [15]: inactive

CCCC[N+]1(C)CCCC1
outcome [2]: inactive
outcome [10]: inactive
outcome [18]: inactive
outcome [11]: inactive
outcome [13]: inactive

OCCc1ccccn1
outcome [16]: inactive
outcome [17]: inactive
outcome [1]: inactive
outcome [2]: inactive
outcome [10]: inactive
outcome [3]: inactive
outcome [11]: inactive
outcome [12]: inactive
outcome [13]: inactive
outcome [4]: inactive

Clc1ccccn1
outcome [9]: inactive
outcome [12]: inactive
outcome [19]: inactive
outcome [6]: inactive
outcome [8]: inactive
outcome [14]: inactive
outcome [15]: inactive

CCCc1c(OCCCCc2nn[nH]n2)ccc(C(C)=O)c1O
outcome [9]: inactive
AC50 [16]: 2.26 µM (active)
outcome [1]: inactive
outcome [2]: inactive
outcome [10]: inactive
AC50 [3]: 50.4 µM (active)
AC50 [18]: 5.65 µM (active)
outcome [13]: inactive
outcome [19]: inactive
outcome [4]: inactive
outcome [5]: inactive
outcome [6]: inactive
outcome [7]: inactive
outcome [14]: inactive
outcome [15]: inactive

CC1=C(CC(=O)O)c2cc(F)ccc2/C1=C\c1ccc(S(C)=O)cc1 (stereo not given)
outcome [16]: inactive
outcome [17]: inactive
outcome [2]: inactive
outcome [3]: inactive
outcome [20]: inactive
AC50 [18]: 24.2 µM (active)
outcome [11]: inactive
outcome [13]: inactive
outcome [19]: inactive
outcome [6]: inactive
outcome [7]: inactive
outcome [14]: inactive
outcome [15]: inactive

Cc1cc(C)c(S(=O)(=O)O)cc1N=Nc1cc(S(=O)(=O)O)c2ccccc2c1O
outcome [16]: inactive
outcome [17]: inactive
outcome [2]: inactive
outcome [10]: inactive
outcome [18]: inactive
outcome [12]: inactive
outcome [19]: inactive
outcome [4]: inactive
outcome [5]: inactive
outcome [6]: inactive
outcome [8]: inactive

CCO[Si](CCCN)(OCC)OCC
outcome [9]: inactive
outcome [16]: inactive
outcome [1]: inactive
outcome [2]: inactive
outcome [10]: inactive
outcome [3]: inactive
outcome [20]: inactive
outcome [11]: inactive
outcome [7]: inactive
outcome [8]: inactive

COCCCN
outcome [16]: inactive
outcome [17]: inactive
outcome [2]: inactive
outcome [3]: inactive
outcome [20]: inactive
outcome [18]: inactive
outcome [12]: inactive
outcome [13]: inactive
outcome [19]: inactive
outcome [5]: inactive
outcome [6]: inactive
outcome [7]: inactive
outcome [8]: inactive
